Bioassay records deposited in PubChem by Johns Hopkins Ion Channel Center.
TMEM16A act: activates or potentiates the mouse TMEM16A chloride channel. B-score at 10 µM. 0.3% of 340,000 active. HEK293 TMEM16A/YFP-H148Q/I152L, iodide quench fluorescence; stronger effect = lower value. AID 623877;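 active means fluorescence-ratio B-score plate-corrected deviation score at least 3 library SD below zero, with starting fluorescence score within 5 deviations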;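 further: channel opened by trigger with iodide after compound preincubation; score built on the fluorescence ratio of max minus min over baseline; more negative score means more quench and so TMEM16A activation or potentiation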
CHT PAM: allosteric activators of human choline transporter CHT; CHT-expressing cells, membrane potential dye, choline EC20; stronger effect = higher value; LV-AA mutant CHT in HEK293 cells; Q9GZV3; B-score at 10 µM; AID 488977; 0.49% of 310,000 active;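 active means initial fluorescence not abnormally high and integrated response B-score, plate-corrected, over 3 SD above library mean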
Target sequence (Q9GZV3 whole entry, looked up): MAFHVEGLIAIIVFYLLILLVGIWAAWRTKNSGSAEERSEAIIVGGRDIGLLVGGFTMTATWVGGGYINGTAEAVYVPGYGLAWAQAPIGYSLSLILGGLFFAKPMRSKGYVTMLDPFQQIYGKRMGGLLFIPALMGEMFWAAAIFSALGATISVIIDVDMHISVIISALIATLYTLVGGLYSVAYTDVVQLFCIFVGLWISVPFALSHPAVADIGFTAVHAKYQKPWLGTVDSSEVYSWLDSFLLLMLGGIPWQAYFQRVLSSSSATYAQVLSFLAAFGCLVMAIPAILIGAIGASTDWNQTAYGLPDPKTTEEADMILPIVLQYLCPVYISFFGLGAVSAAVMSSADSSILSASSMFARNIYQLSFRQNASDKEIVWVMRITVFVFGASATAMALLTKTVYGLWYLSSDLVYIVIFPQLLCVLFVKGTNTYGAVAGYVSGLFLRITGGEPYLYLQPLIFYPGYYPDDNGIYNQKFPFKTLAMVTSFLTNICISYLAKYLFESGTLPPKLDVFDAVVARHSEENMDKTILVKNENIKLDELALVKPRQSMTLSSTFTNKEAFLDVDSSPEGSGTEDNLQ
CHT inh: inhibits the human high affinity choline transporter | Q9GZV3 | 0.86% of 310,000 active | CHT-expressing cells, membrane potential dye, choline response; stronger effect = lower value | B-score at 10 µM;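 active means B-score over 3 SD under the library average, and starting fluorescence ratio not unusually high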;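 further: choline stimulus applied at its EC90 after an EC20 pre-addition; B-score computed on integrated fluorescence ratio after choline addition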
TMEM16A inh: blocks the mouse calcium-activated chloride channel TMEM16A; normalized B-score (activity score, 25-100; higher = stronger inhibition) at 10 µM; HEK293 TMEM16A/YFP iodide influx fluorescence, ionomycin; 1.2% of 310,000 active; Q8BHY3; AID 588511;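 active means ratio plate-corrected score three or more library SD toward inhibition, starting fluorescence score within five deviations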;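 further: score derived from kinetic fluorescence span divided by baseline fluorescence per well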
CHT block conf: human CHT inhibition, confirmatory screen | shares compounds with CHT inh | CHT-expressing cells, choline membrane potential dye; LV-to-AA substituted CHT, HEK293 cells | CHT activity remaining % of control (stronger effect = lower value), % at 10 µM | 70% of 2,400 active | AID 493221;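 active means choline transporter activity left, mean of duplicates at 10 µM, below buffer-only control mean minus 3 SD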;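 further: depolarization triggered by choline at its EC90 following an EC20 pre-addition; 0% = hemicholinium-3 full block and 100% = buffer-only control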
HEK293 MPD ctr: activity in parental HEK293 cells lacking CHT; shares compounds with CHT inh; AID 493222; 4% of 2,400 active; membrane potential dye, choline response; active = decrease or increase beyond buffer ±3SD; membrane potential ratio readout (active if shifted either direction beyond buffer ±3SD; no single direction) at 10 µM;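 further: parental cells lack the transporter so any hit is non-specific; ratio is peak minus trough fluorescence over baseline after EC90 choline challenge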
Starred values were filed as active, the others as inactive. Sampled rows, rich in hits. Any-hit rate of the full collection: about 2.3%.

COc1ccc(C(=O)N[C@H]2CCCCNC2=O)cc1OC1CCN(C(C)C)CC1 was read as TMEM16A act inactive, CHT PAM inactive, CHT inh -9.24*, TMEM16A inh inactive, CHT block conf 34.1%* and HEK293 MPD ctr inactive.
Cc1ccc(-n2[nH]c(C)c(/C=N/Nc3ccc([N+](=O)[O-])cc3[N+](=O)[O-])c2=O)cc1C was read as TMEM16A act inactive, CHT PAM inactive, CHT inh -8.38*, TMEM16A inh 25*, CHT block conf 35.5%* and HEK293 MPD ctr inactive.
For CCOc1ccccc1CNCC1CCCO1 (centres undefined) the results were TMEM16A act inactive, CHT PAM inactive, CHT inh inactive and TMEM16A inh inactive.
`O=C(Nc1ccccc1)Nc1cccc(C(F)(F)F)c1` gave TMEM16A act inactive, CHT PAM inactive, CHT inh inactive and TMEM16A inh inactive.
`CC(=O)c1cccc(OCC(=O)Nc2ccccc2N2CCOCC2)c1` gave TMEM16A act inactive.
Cc1nnc(NC(=O)c2cc(-c3ccncc3)nc3c(C)cccc23)s1 was read as TMEM16A act inactive, CHT PAM inactive, CHT inh inactive and TMEM16A inh inactive.
For CCOc1ccccc1NC(=O)COc1coc(CN2CCc3ccccc32)cc1=O the results were TMEM16A act inactive, CHT PAM inactive, CHT inh inactive and TMEM16A inh inactive.
Screening O=C(NC(=S)NNC(=O)[C@H]1C[C@@H]1c1ccccc1)c1cccc(F)c1 returned TMEM16A act inactive, CHT PAM inactive, CHT inh -7.76*, TMEM16A inh 100*, CHT block conf 49.1%* and HEK293 MPD ctr inactive.
CCN1CCN(S(=O)(=O)c2ccc(Cl)c(C(=O)N(C)Cc3ccco3)c2)CC1 was read as TMEM16A act inactive.
Cc1ncoc1C(=O)N1CCCC(CCC(=O)NCc2ccccc2F)C1 (centres undefined) was read as TMEM16A act inactive, CHT PAM inactive, CHT inh inactive and TMEM16A inh inactive.
`O=C(NNS(=O)(=O)c1ccc([N+](=O)[O-])cc1)c1ccc2ccccc2c1O` gave TMEM16A act inactive, CHT PAM inactive, CHT inh -4.98*, TMEM16A inh inactive, CHT block conf 41.7%* and HEK293 MPD ctr inactive.
`CCCCNS(=O)(=O)c1ccc2nc(SCC(=O)c3ccccc3OC)[nH]c2c1` gave TMEM16A act inactive, CHT PAM inactive, CHT inh -9.72*, TMEM16A inh inactive, CHT block conf 49.7%* and HEK293 MPD ctr inactive.
Screening Cc1cc(C)c(S(=O)(=O)c2ccccc2C)c(N(C)C)n1 returned TMEM16A act inactive, CHT PAM inactive, CHT inh inactive and TMEM16A inh inactive.
Screening COCCNC(=O)C(c1ccncc1)N(C(=O)Cn1nnc2ccccc21)c1ccc(OC)cc1 (centres undefined) returned TMEM16A act inactive, CHT PAM inactive, CHT inh inactive and TMEM16A inh inactive.
`CCN(CC)CCCN1C=C2C(=O)C(C)(OC(=O)CCC(=O)OC)C(=O)C=C2C=C1C1CC1` (centres undefined) gave TMEM16A act inactive, CHT PAM inactive, CHT inh -5.75*, TMEM16A inh inactive, CHT block conf 45.4%* and HEK293 MPD ctr inactive.
Screening COc1ccc(S(=O)(=O)/N=C2/C=CC(=O)C(C)=C2C)cc1 returned TMEM16A act inactive, CHT PAM inactive, CHT inh inactive and TMEM16A inh inactive.
For O=C(O)CC/C(=N\Nc1ccccc1[N+](=O)[O-])c1cccs1 the results were TMEM16A act inactive, CHT PAM inactive, CHT inh -5.67*, TMEM16A inh inactive, CHT block conf 48.1%* and HEK293 MPD ctr 2.86*.
Cc1ccc(/C=N/N=C2/NC(=O)C(CC(=O)N3CCOCC3)S2)cc1 (centres undefined) was read as TMEM16A act inactive, CHT PAM inactive, CHT inh inactive and TMEM16A inh inactive.
`COc1ccc(/C=C/C(=O)O)cc1S(=O)(=O)Nc1ccc2c(c1)OCO2` gave TMEM16A act inactive, CHT PAM inactive, CHT inh inactive and TMEM16A inh inactive.
For NNC(=O)/C(=C/c1cccs1)NC(=O)c1ccccc1Cl the results were TMEM16A act inactive, CHT PAM inactive, CHT inh inactive and TMEM16A inh inactive.
O=C(Nc1ccc(F)cc1)N1CCN(CCc2ccccc2)CC1 was read as TMEM16A act inactive, CHT PAM inactive, CHT inh -5.4*, TMEM16A inh inactive, CHT block conf 68.8%* and HEK293 MPD ctr inactive.
`COc1ccc(N(C(=O)Cn2nnc3ccccc32)C(C(=O)NCc2ccco2)c2ccncc2)cc1` (centres undefined) gave TMEM16A act inactive, CHT PAM inactive, CHT inh -10*, TMEM16A inh inactive, CHT block conf inactive and HEK293 MPD ctr inactive.
`CCC1=C(OC(=O)N(CC)CC)N2C(=O)OC(=NCCc3c[nH]c4ccccc34)[C@]2(Cc2ccccc2)[C@H]2C1=CC[C@H]1C(=O)N(C)C(=O)[C@H]12` gave TMEM16A act inactive, CHT PAM inactive, CHT inh inactive and TMEM16A inh inactive.
`CCCc1cc(=O)n2[nH]c(C)c(-c3ccccc3)c2n1` gave TMEM16A act inactive, CHT PAM inactive, CHT inh -5.78*, TMEM16A inh inactive, CHT block conf inactive and HEK293 MPD ctr inactive.
CC1CCN(CCNC(=O)C2CCCN(c3ncnc4c3nc3n4CCCCC3)C2)CC1 (centres undefined) was read as TMEM16A act inactive, CHT PAM inactive, CHT inh -10.5*, TMEM16A inh inactive, CHT block conf 32.1%* and HEK293 MPD ctr inactive.
Screening Cc1ccc(S(=O)(=O)Nc2cc(=O)[nH]c(SCc3ccc(Cl)cc3)n2)cc1 returned TMEM16A act inactive, CHT PAM inactive, CHT inh inactive and TMEM16A inh inactive.
Screening N#CCSc1nc2sccc2c(=O)n1-c1ccccc1 returned TMEM16A act inactive, CHT PAM inactive, CHT inh -5.53*, TMEM16A inh inactive, CHT block conf inactive and HEK293 MPD ctr inactive.
Screening CCOC(=O)c1c(C)n(C)c2ccc(O)c(CN3CCC(C)CC3)c12 returned TMEM16A act inactive, CHT PAM inactive, CHT inh -13.7*, TMEM16A inh inactive, CHT block conf 20.0%* and HEK293 MPD ctr 4.2*.
Screening O=C(CSc1n[nH]c(=O)n1Cc1ccco1)Nc1ccccc1 returned TMEM16A act inactive, CHT PAM inactive, CHT inh inactive and TMEM16A inh inactive.
